# In all, about 52,000 compounds went through this assay and about 1,700 (3.3%) were called active. Many of the other results were omitted from the sample, so actives are more common in it than they were. Values without a mark were called inactive. Rule as the data show it: active = survival mostly below about 52% (no sharp cut-off); inactive = mostly above about 56%.
# Test system: Wild type
# Experiment: S. aureus survival, RN4220 and DeltatarO strains – OD600, teichoic acid synthesis inhibitors, primary screen (AID 463173)
# Conditions: S. aureus RN4220 wild type/DeltatarO growth, OD600, 18 h, active compounds read low, screened at 18.75 µg/mL (by protocol)
row,Compound,survival
1,Cc1ccc2cccc(NC(=O)COc3ccccc3Cl)c2n1,134%
2,CCc1ccc(CNC(=O)C2COc3ccccc3C2)cc1 (configuration not stated),88%
3,CCOc1ccc(NC(=O)CC2C(=O)N(c3cccc(C)c3)C(=O)N2Cc2cccs2)cc1 (configuration not stated),85%
4,O=c1[nH]c2ccccc2c(O)c1-c1nc2ccccc2c(=O)[nH]1,109%
5,COc1ccccc1CNC(=O)C1CCN(S(=O)(=O)c2cn(C)cn2)CC1,-3% (active)
6,Cc1ccc(C(=O)Nc2ccc(C(=O)O)cc2)cc1S(=O)(=O)Nc1ccccc1,73%
7,Cc1ccc(S(=O)(=O)C2(C(=O)Nc3ccc(C(C)C)cc3)CC2)cc1,64%
8,COC(=O)C(C)n1nnc2sc(-c3ccccc3)cc2c1=O (configuration not stated),88%
9,COc1ccc(-c2noc(C(C)NC(=O)c3ccco3)n2)cc1 (configuration not stated),107%
10,CCCCNc1nc2c(-c3cccc(Br)c3)nnn2c2ccccc12,92%
11,Cc1ccc(COC(=O)c2[nH]c3c(c2C)C(=O)CC(c2ccc(Cl)cc2)C3)cc1 (configuration not stated),84%
12,CCN(CC)c1ccc(NC(=O)CN2C(=O)c3cccnc3Sc3ccccc32)c(C)c1,-4% (active)
13,COc1ccc(CCNc2nc(-c3ccc(OC)c(OC)c3)cc(C(F)(F)F)n2)cc1OC,0% (active)
14,O=C(c1ccc(F)cc1)n1nc(-c2ccccc2)nc1NCc1ccc(F)cc1,19%
15,CCn1ccc2cc(S(=O)(=O)N3CCC(C(=O)NCc4ccc(F)cc4)CC3)ccc21,80%
16,c1ccc(C(c2ccccc2)N2CCN(Cc3nnnn3Cc3ccc4c(c3)OCO4)CC2)cc1,105%
17,Cc1ccc(CNC(=O)c2ccccc2NC(=O)c2nsc3ccccc23)cc1,75%
18,Cc1ccc(F)cc1NC(=O)c1ccc(Cn2nc(N3CCN(c4ccccc4)CC3)ccc2=O)o1,127%
19,O=C(COCc1cc(-c2ccco2)on1)Nc1cccc(O)c1,73%
20,COc1ccc(-c2nc3sc(CCNS(=O)(=O)c4c(C)cc(C)cc4C)c(C)n3n2)cc1,-3% (active)
21,Cc1ccc(-n2ncc3c(NCCc4ccccc4)ncnc32)cc1Cl,65%
22,O=C(CCn1cnc2onc(-c3ccc(F)cc3)c2c1=O)N1CCN(c2ccccc2)CC1,75%
23,Cc1ccc(-c2nc3cc(C(C)C)ccc3o2)cc1NC(=O)c1cccs1,72%
24,COc1ccccc1N1CCN(C(=O)c2cnn(-c3ccc(C)c(C)c3)c2C2CCN(C(=O)OC(C)(C)C)CC2)CC1,99%

row,Compound,survival
1,COCCCNC(=O)C(=O)NCC(c1ccc2c(c1)OCO2)N1CCOCC1 (configuration not stated),87%
2,Cc1cc(C)c2c(NC(=O)c3ccccc3Cl)c(C(=O)Nc3ccc(C)c(C)c3)sc2n1,64%
3,CCCCc1nc2ccccc2n2c(-c3ccc(OC)cc3)c3c(=O)n(C)c(=O)n(C)c3c12,52%
4,CCC1Oc2ccccc2N(CC(=O)NCc2ccccc2)C1=O (configuration not stated),-3% (active)
5,COc1cc(NS(=O)(=O)c2cc(Br)cc3c2N(C(C)=O)C(C)C3)cc(OC)c1 (configuration not stated),-3% (active)
6,CC(C)(C)OC(=O)N1CCC(c2c(C(=O)NCc3ccccn3)cnn2-c2ccccc2Cl)CC1,-6% (active)
7,Cc1cc(C)n(C(=O)CCCC(=O)O)n1,96%
8,COc1ccccc1NC(=O)c1cnc(SCC(=O)N2CCOCC2)n(C)c1=O,77%
9,Cc1c(Cl)cccc1Nc1nn2c(=O)c3ccc(C(=O)NCCC4=CCCCC4)cc3nc2s1,74%
10,COc1ccc2c(CNCCc3cccs3)c(C(=O)O)n(Cc3ccc(F)cc3Cl)c2c1,115%
11,Cc1nn(-c2ccc(F)cc2)c(-n2cccc2)c1C(=O)NCCCN1CCN(c2cccc(Cl)c2)CC1,110%
12,Cc1nnc(SCCCN2C(=O)c3ccccc3C2=O)o1,105%
13,CC(C)CCN(Cc1ccco1)C(=O)c1cc2c(Cl)nc3ccccc3c2s1,77%
14,Cc1ccc(OCCn2c(CNc3cccc(C)c3)nc3ccccc32)cc1,-21% (active)
15,CCOC(=O)c1cc2c(=O)n3ccccc3nc2n(Cc2ccco2)c1=NC(=O)c1ccc(C(C)(C)C)cc1,72%
16,CCCn1nc(NC(=O)c2cccc(Cl)c2)c2cc3cccc(C)c3nc21,87%
17,COCCNC(=O)CCN1C(=O)c2cccnc2Oc2ccc(C)cc21,70%
18,COc1ccccc1N1CCN(c2ncnc3c2cnn3-c2cccc(Cl)c2)CC1,-4% (active)
19,CCN(CC)S(=O)(=O)c1ccc2c(c1)N(CC(=O)Nc1c(C)cccc1C)C(=O)C1CCCN21 (configuration not stated),73%
20,O=C(Nc1ccccc1)NC1(C(=O)Nc2ccc(-n3cnnn3)cc2)CCCCC1,123%
21,Cc1c(-c2nnc(SCC(=O)Nc3ccc(Br)cc3)o2)nnn1-c1ccc(F)cc1,80%
22,Cc1cc(C)cc(OCCCn2c(CCNC(=O)C3CCCCC3)nc3ccccc32)c1,27% (active)
23,CCc1cccc(-n2c(C)nc3c(cnn3-c3ccc(Cl)cc3)c2=O)c1,-2% (active)

# From PubChem BioAssay AID463173 (ICCB-Longwood Screening Facility, Harvard Medical School, 2010)
